# Reference: the supplement of paper PMC9433436
# ± gives the standard deviation of the averaged measurements. The full ranking holds about 4,100 sequences; the median of “relative kcat/Km (krel) vs genomic leader AAAGAU” is about 1.7, and the highest 2% start at about 6.5. The sample holds the highest values, similar sequences and a random draw of the others, so the mix is not that of the screen.
# Target: T1, E. coli RNase P holoenzyme (M1 P RNA + rnpA protein) (UniProt P0A7Y8)
# T1 sequence: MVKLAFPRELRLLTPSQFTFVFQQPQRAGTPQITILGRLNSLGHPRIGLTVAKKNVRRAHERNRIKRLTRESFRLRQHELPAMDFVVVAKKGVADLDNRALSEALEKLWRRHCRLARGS
# Experiment: relative kcat/Km (krel) vs genomic leader AAAGAU (relative (reference leader = 1)); higher = faster RNase P cleavage
# Description: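 HTS-Kin: a pool of ptRNA-Met (21C construct) with all 4096 combinations of 5' leader nucleotides N(-6) to N(-1) was processed in vitro by E. coli RNase P (P RNA + rnpA/C5 protein) under multiple-turnover conditions at 37 C, pH 8, 17.5 mM MgCl2. Residual substrate was Illumina-sequenced at several fractions reacted, and relative kcat/Km (krel) was computed by internal competition kinetics, calibrated to the genomic leader (AAAGAU = 1). The listed hexamer is the varied N(-6)..N(-1) leader (DNA letters), and it sits between a fixed 5' stem-loop flank (GCAUGCACGAAAGUGCGUGCUAUGAA) and the mature tRNA-Met starting GGCUACGUAGCUCAGUUGG. Two technical replicates are averaged.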
# [1] = fraction of substrate reacted: ~9-10% (9.79% repeat 1, 9.1% repeat 2)
# [2] = fraction of substrate reacted: ~13-16% (15.68% repeat 1, 13.17% repeat 2)
# [3] = fraction of substrate reacted: ~26-29% (28.66% repeat 1, 26.4% repeat 2)
Sequence,relative kcat/Km [1],relative kcat/Km [2],relative kcat/Km [3]
TGTTCT,1.986 ± 0.0021,2.58 ± 0.73,4.41 ± 1.8
AGTTCG,,0.601 ± 0.24,1.95 ± 0.2
TTTAGA,2.52 ± 0.65,3.74 ± 0.44,5.73 ± 2.2
AATTGA,2.34 ± 0.47,3.16 ± 0.37,4.64 ± 1.2
GATAAA,1.84 ± 0.48,2.34 ± 0.5,3.8 ± 1.4
ATGAGA,0.619 ± 0.34,0.964 ± 0.71,2.28 ± 0.37
AGAACC,1.66 ± 1.1,1.82 ± 0.43,1.82 ± 0.17
CACCTG,,,0.873 ± 0.43
TTCTTG,1.95 ± 1.7,1.96 ± 0.17,4 ± 1.1
GTGTCA,1.15 ± 0.97,0.779 ± 0.57,1.49 ± 0.16
CAAAGG,0.345 ± 0.3,,
CCTAGA,3.14 ± 2.6,2.71 ± 0.26,3.57 ± 0.52
GTCAAG,1.75 ± 0.96,2.63 ± 0.65,5.35 ± 2.1
ATCGAG,2.14 ± 2.1,1.29 ± 0.12,3.85 ± 0.66
AATACA,1.91 ± 0.78,1.7 ± 0.041,2.02 ± 0.66
TTCAAG,2.98 ± 2.4,3.38 ± 0.47,5.77 ± 2
GGGATA,,0.415 ± 0.34,
ACCAAA,2.83 ± 2.3,3.55 ± 0.63,4.37 ± 0.92
GTCTGC,3.58 ± 1.3,4.94 ± 1.2,7.11 ± 3.3
GTTATG,,1.56 ± 0.24,3.32 ± 0.7
GTATCT,2.3 ± 0.54,3.23 ± 0.87,4.66 ± 1.9
AACTAA,2.93 ± 0.16,4.29 ± 1.7,6.5 ± 3.1
GGAAAC,1.99 ± 1.4,1.61 ± 1.1,2.23 ± 0.17
GGCCTC,1.28 ± 0.39,0.933 ± 0.5,1.94 ± 0.76
CACTAG,2.94 ± 2.4,3.2 ± 0.63,5.04 ± 0.72

Sequence,relative kcat/Km [1],relative kcat/Km [2],relative kcat/Km [3]
ATTACA,2.55 ± 1.5,2.08 ± 0.14,2.94 ± 1.2
AGTTTA,2.86 ± 0.36,3.18 ± 0.34,4.93 ± 2.3
GCCGAA,3.56 ± 1.2,4.16 ± 0.78,6.35 ± 2.4
CATTAA,3.66 ± 2.4,4.11 ± 0.12,5.92 ± 2
CACATT,3.5 ± 1.3,4.74 ± 0.66,6.23 ± 2.3
GTGAAC,1.89 ± 0.25,2.27 ± 0.31,2.83 ± 0.88
CTCCAA,4.23 ± 2.1,4.62 ± 0.048,6.98 ± 2.8
TCCGAA,5.05 ± 1.9,6.23 ± 1.9,9.05 ± 3.9
GGCGAC,2.53 ± 0.11,2.47 ± 1.2,4.08 ± 1.4
GCAATT,,0.851 ± 0.064,1.21 ± 0.26
CTCTTA,2.98 ± 0.098,4.69 ± 1.5,6.21 ± 2.8
ACATAT,2.86 ± 0.79,4.26 ± 0.58,6.5 ± 3.1
GGGTGC,0.876 ± 0.24,0.837 ± 0.025,1.04 ± 0.35
GGCACT,1.99 ± 1.6,1.75 ± 0.28,2.89 ± 1.2
GCCTTC,3 ± 0.21,4.03 ± 2.2,5.81 ± 3.1
TGGACT,1.76 ± 0.67,0.899 ± 0.057,0.76 ± 0.046
GTCGCA,4.66 ± 1.2,5.5 ± 1.6,7.77 ± 3.1
GTCCGA,3.87 ± 0.72,5.56 ± 1,8.22 ± 3.4
AATGAA,2.18 ± 1.1,2.14 ± 0.073,2.72 ± 0.88
CCCGCC,2.78 ± 0.39,4.24 ± 2,4.94 ± 1.9
TATTAG,2.38 ± 2.3,2.95 ± 0.03,4.43 ± 1.4
GACGCA,3.33 ± 1.3,3.62 ± 0.97,5.24 ± 1.8
ATGACA,1.94 ± 1.6,1.85 ± 0.61,2.06 ± 0.28
GCCTAA,2.35 ± 0.18,3.94 ± 0.16,7.08 ± 2.8
TTAACT,1.58 ± 0.78,1.54 ± 0.2,2.03 ± 0.47

Sequence,relative kcat/Km [1],relative kcat/Km [2],relative kcat/Km [3]
TACAGG,,,1.7 ± 0.63
AGCGAC,3.26 ± 1.9,3 ± 1.1,4.06 ± 1.3
GCCCAC,3.04 ± 0.041,4.04 ± 1.6,5.93 ± 2.8
TCGTAT,4.13 ± 0.92,4.78 ± 0.97,7.28 ± 3.4
CGTCAG,0.776 ± 0.25,1.34 ± 0.28,3.11 ± 0.5
ATCTTT,3.55 ± 1.4,4.27 ± 0.42,6.67 ± 2.8
TCTACA,1.43 ± 0.68,1.87 ± 0.44,2.46 ± 1.1
ATGTAC,3.03 ± 0.37,3.81 ± 0.94,5.39 ± 2.7
CACATC,2.93 ± 1,3.64 ± 0.86,5.53 ± 2.1
TCCCAC,4.44 ± 1.1,5.53 ± 1.1,7.79 ± 3
TGTTAT,3.17 ± 1.4,4.69 ± 0.22,6.81 ± 2.8
CCCTCT,2.96 ± 0.6,3.23 ± 0.81,3.9 ± 0.73
ACAGCG,,,1.17 ± 0.16
TAACAG,,1.33 ± 0.61,2.19 ± 0.52
AAGTAA,2.99 ± 1.7,3.36 ± 0.17,4.47 ± 1.6
ATTTGC,3.17 ± 0.9,3.69 ± 0.87,5.35 ± 1.6
GCCCTC,1.81 ± 0.28,2.28 ± 1.4,3.98 ± 1.6
GTGTCT,0.45 ± 0.21,1.24 ± 0.15,1.44 ± 0.22
CCGCAG,,,1.14 ± 1.1
CCCAAT,2.73 ± 0.86,3.48 ± 0.28,5.27 ± 1.6
TGTTTA,2.78 ± 0.84,3.23 ± 0.41,4.92 ± 2
TATAAT,3.05 ± 0.91,3.72 ± 0.38,5.41 ± 2.8
TGCCAC,2.55 ± 1.6,3.121 ± 0.026,4.36 ± 1.6
TTGTTC,1.96 ± 0.092,2.08 ± 0.17,3.27 ± 1.5
AAGATG,,,0.939 ± 0.44

Sequence,relative kcat/Km [1],relative kcat/Km [2],relative kcat/Km [3]
TCCTGC,4.64 ± 1.6,5.78 ± 1.5,7.5 ± 3.9
TTTTGA,3.16 ± 0.88,4.56 ± 1.3,6.55 ± 2.4
TGGGAA,,1.31 ± 0.98,1.24 ± 0.69
TCCTGA,3.23 ± 0.83,4.19 ± 0.42,6.6 ± 2.5
TCCCAT,4.48 ± 2.4,5.74 ± 1,8.73 ± 3.7
CTTAGA,3.03 ± 0.85,3.18 ± 0.44,4.79 ± 1.7
AGCTCA,2.57 ± 1.9,2.16 ± 0.53,3.13 ± 1.1
TTCGAT,1.69 ± 0.22,2.71 ± 1.2,4.44 ± 2
AATTTG,,,0.989 ± 0.62
TGAATC,1.86 ± 0.16,1.84 ± 0.4,2.53 ± 0.78
ACCCGA,3.55 ± 0.39,4.06 ± 0.66,5.44 ± 1.5
CATTAC,4.77 ± 1.5,5.16 ± 0.98,7.24 ± 2.8
GTCCTC,3.46 ± 0.61,4.33 ± 0.75,6.46 ± 3
GAAGGC,1.24 ± 0.64,,
TTTTAT,4.55 ± 1.4,5.6 ± 0.89,8.5 ± 3.9
ATGAAG,0.588 ± 0.19,0.919 ± 0.16,1.85 ± 0.42
TTTTTA,3.12 ± 2.4,2.58 ± 0.21,3.44 ± 0.81
AACTGG,,,0.249 ± 0.046
CAGAGG,,,0.599 ± 0.16
AGTCAC,4.5 ± 2.3,4.987 ± 0.032,7.1 ± 2.9
TGACAC,3.63 ± 1.5,4.21 ± 0.43,5.94 ± 2.2
CGTTGT,0.465 ± 0.32,,1.21 ± 0.9
TTGCGG,0.933 ± 0.76,0.256 ± 0.11,1.14 ± 0.22
CTTCTT,2.75 ± 1.4,3.05 ± 0.55,3.45 ± 0.96
CTCTCT,4.48 ± 1,4.84 ± 1.6,7.22 ± 3
